Assay results reported in PubChem BioAssay.
The source made the active and inactive calls. Unless noted, no rule for the calls is given here.

Legend:
[1] = HepG2 liver cancer cell viability effects, profiling panel, resazurin fluorescence, 24 h, PK04 Diversity Set (AID 1172); conditions: higher = more signal
[2] = basal S. cerevisiae growth modulation, no modifier, primary screen, OD600, strain BY4716, 24 h, basal condition (AID 1173); conditions: OD600, 24 h, higher = more signal, called active from +8 up or from −8 down
[3] = MM1S myeloma cell viability, profiling panel, resazurin fluorescence, basal, 24 h, PK04 Diversity Set (AID 1174); conditions: higher = more signal, called active from +8 up or from −8 down;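 also: MM1S multiple myeloma cell line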
[4] = target: Dihydroorotate dehydrogenase (quinone), mitochondrial (Plasmodium falciparum (isolate 3D7)) (UniProt Q08210); experiment: PfDHODH enzyme inhibitors, primary screen, biochemical, C-terminal His tag, absorbance 600 nm (AID 1175); conditions: DCIP absorbance 600 nm, higher = more signal, called active from +8 up or from −8 down;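 also: recombinant parasite enzyme with a five histidine tag at its C terminus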
Sequence of Dihydroorotate dehydrogenase (quinone), mitochondrial (Plasmodium falciparum (isolate 3D7)) (Q08210 whole entry, looked up): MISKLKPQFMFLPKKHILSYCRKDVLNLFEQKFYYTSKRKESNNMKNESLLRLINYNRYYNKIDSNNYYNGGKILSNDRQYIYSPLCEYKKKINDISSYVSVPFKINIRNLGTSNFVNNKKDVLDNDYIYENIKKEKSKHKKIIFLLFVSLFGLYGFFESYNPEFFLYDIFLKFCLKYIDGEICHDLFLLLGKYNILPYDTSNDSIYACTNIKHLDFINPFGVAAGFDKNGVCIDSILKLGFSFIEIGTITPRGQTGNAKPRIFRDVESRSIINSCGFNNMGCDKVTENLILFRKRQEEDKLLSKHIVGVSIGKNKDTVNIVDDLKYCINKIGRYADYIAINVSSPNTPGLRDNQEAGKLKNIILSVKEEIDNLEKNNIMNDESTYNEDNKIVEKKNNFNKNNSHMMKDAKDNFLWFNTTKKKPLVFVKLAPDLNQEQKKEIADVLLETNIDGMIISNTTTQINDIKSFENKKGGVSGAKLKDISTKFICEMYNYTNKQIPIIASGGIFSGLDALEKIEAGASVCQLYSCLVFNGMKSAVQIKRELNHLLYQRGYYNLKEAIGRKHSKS

[5] = P. aeruginosa biofilm formation inhibitors, primary screen, strain PAO1, LB-PBS medium, absorbance 600 nm (AID 1176); conditions: P. aeruginosa PAO1 growth/biofilm, A600, 12 h; higher = more signal
[6] = S. cerevisiae RM11-1a growth modifiers, primary screen, strain RM11-1a, OD600, basal, 24 h (AID 1177); conditions: OD600, 24 h, higher = more signal, called active from +8 up or from −8 down;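 also: cultures grown under basal conditions with no added stressor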
[7] = E. coli acrAB mutant growth effects, primary screen, E. coli filamentation inducers, strain DRC39, OD650, 24 h (AID 1178); conditions: higher = more signal, called active from +8 up or from −8 down;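 also: growth measured as culture turbidity by optical density at 650 nm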
[8] = E. coli acrAB mutant growth effects, primary screen, E. coli filamentation inducers, strain DRC39, OD650, 48 h (AID 1179);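 also: screen aims at cell division blockers that make cells filament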; conditions: E. coli DRC39 delta-acrAB growth, higher = more signal, called active from +8 up or from −8 down
[9] = RPMI8226 myeloma cell viability, profiling panel, resazurin fluorescence, basal, 24 h, PK04 Diversity Set (AID 1180); conditions: higher = more signal;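 also: RPMI8826 multiple myeloma cell line at 5000 cells per well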
[10] = target: E3 ubiquitin-protein ligase XIAP (Homo sapiens) (UniProt P98170); experiment: XIAP binders, primary screen, biophysical, small-molecule microarray, fluorescence 635 nm (AID 1181); conditions: small-molecule microarray binding, higher = more signal;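 also: score merges 667 nm emission and signal to noise over triplicate slides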
Sequence of E3 ubiquitin-protein ligase XIAP (Homo sapiens) (P98170 whole entry, looked up): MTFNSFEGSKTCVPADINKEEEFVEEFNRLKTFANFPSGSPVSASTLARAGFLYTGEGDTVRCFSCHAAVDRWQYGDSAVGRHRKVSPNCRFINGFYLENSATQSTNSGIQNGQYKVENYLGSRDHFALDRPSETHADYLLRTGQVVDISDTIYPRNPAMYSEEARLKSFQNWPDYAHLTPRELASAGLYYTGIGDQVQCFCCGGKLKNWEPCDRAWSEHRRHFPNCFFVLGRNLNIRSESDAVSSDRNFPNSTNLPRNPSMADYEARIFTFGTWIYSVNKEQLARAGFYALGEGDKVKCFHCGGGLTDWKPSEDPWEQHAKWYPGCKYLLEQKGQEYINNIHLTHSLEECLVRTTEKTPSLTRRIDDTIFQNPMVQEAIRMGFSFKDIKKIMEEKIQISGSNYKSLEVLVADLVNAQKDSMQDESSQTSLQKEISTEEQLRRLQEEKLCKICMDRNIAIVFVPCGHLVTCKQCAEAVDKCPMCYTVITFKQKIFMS

[11] = tested on: XIP peptide (Xip251-270) binding; experiment: small-molecule binders of XIP peptide, primary screen, biochemical, small-molecule microarray, fluorescence 635/667 nm, 0.1 µg/mL protein (AID 1182); conditions: fluorescent protein binding, 635 nm, higher = more signal, called active from +8 up or from −8 down
[12] = tested on: XIP peptide (Xip251-270); experiment: small-molecule binders of XIP peptide, primary screen, biochemical, small-molecule microarray, fluorescence 635/667 nm, 0.5 µg/mL protein (AID 1183); conditions: small-molecule microarray binding, fluorescence 635 nm; higher = more signal
[13] = Plasmodium falciparum growth inhibition, primary screen, strain 3D7, DAPI fluorescence, 100 nL (AID 1184);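 also: parasites grown inside human red blood cells in medium with human serum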; conditions: P. falciparum 3D7 growth, 3 d, higher = more signal
[14] = target: Homeobox protein Hox-A13 (Mus musculus) (UniProt Q62424); experiment: inhibitors of HoxA13-DNA binding, primary screen, biochemical, fluorescence polarization, labeled oligonucleotide (AID 1185); conditions: 15 min, higher = more signal, called active from +8 up or from −8 down
Sequence of Homeobox protein Hox-A13 (Mus musculus) (Q62424 whole entry, looked up): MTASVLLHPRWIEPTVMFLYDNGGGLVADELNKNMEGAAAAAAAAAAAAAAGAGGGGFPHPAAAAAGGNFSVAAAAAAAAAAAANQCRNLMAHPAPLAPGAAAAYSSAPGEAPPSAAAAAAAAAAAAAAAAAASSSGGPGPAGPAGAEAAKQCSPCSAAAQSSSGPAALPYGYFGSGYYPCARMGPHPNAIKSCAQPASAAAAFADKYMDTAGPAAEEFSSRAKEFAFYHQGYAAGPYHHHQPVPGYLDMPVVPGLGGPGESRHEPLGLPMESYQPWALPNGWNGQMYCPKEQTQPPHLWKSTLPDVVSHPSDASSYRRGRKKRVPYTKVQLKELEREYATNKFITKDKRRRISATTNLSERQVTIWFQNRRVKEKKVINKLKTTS

[15] = inhibitors of hydroxyurea-induced Chk1 phosphorylation, primary screen, imaging, HeLa, phospho-Chk1 antibody, percent positive cells (AID 1186); conditions: hydroxyurea-induced phospho-Chk1 immunofluorescence imaging, higher = more signal
[16] = inhibitors of hydroxyurea-induced Chk1 phosphorylation, primary screen, imaging, HeLa, phospho-Chk1 nuclear intensity (AID 1187); conditions: hydroxyurea-induced phospho-Chk1 immunofluorescence imaging, higher = more signal

SMILES	z-score [1]	z-score [2]	z-score [3]	composite z-score [4]	z-score [5]	z-score [6]	z-score [7]	z-score [8]	z-score [9]	composite z-score [10]	composite z-score [11]	composite z-score [12]	z-score [13]	z-score [14]	z-score [15]	z-score [16]
C[C@H]1NC(=O)C([C@@H](C)OCc2ccccc2)NC(=O)[C@@]23C(=O)N[C@@H](Cc4ccccc4)C2[C@H](C)[C@@]2(C)O[C@H]2C3/C=C/C/C=C\CNC1=O (stereo partly drawn)	-0.588	0.481 (inactive)	0.178 (inactive)	0.369 (inactive)	0.13 (inactive)	0.787 (inactive)	0.979 (inactive)	0.545 (inactive)	0.472	-0.381	-0.113 (inactive)	-0.417	-2.93	-6.74 (inactive)	0.314 (inactive)	0.451 (inactive)
COCCCNC(=O)[C@@H]1c2ccccc2C(=O)N(C2CCCCC2)[C@H]1c1ccc(CO)cc1	0.559	-0.32 (inactive)	0.614 (inactive)	-0.271 (inactive)	0.745 (inactive)	-0.611 (inactive)	0.0359 (inactive)	-0.122 (inactive)	0.505	-0.0773	-0.209 (inactive)	0.339	-1.76	-0.837 (inactive)	0.226 (inactive)	-0.182 (inactive)
C=C(COC)/C(=C/C[C@@H](OC(C)=O)c1ccccc1OCCO)c1cc(C(=O)OC)ccc1OC	-0.0418	0.487 (inactive)	-0.705 (inactive)	-0.069 (inactive)	0.543 (inactive)	0.759 (inactive)	0.013 (inactive)	-0.199 (inactive)	-0.316	-0.0279	-0.0801 (inactive)	0.587	-2.76	-4.47 (inactive)	-0.503 (inactive)	0.169 (inactive)
C=CC(CO)NC(=O)OCC1c2ccccc2-c2ccccc21 (stereo not drawn)	0.072	-1.46 (inactive)	0.358 (inactive)	-1.28 (inactive)	0.0117 (inactive)	-0.917 (inactive)	-0.712 (inactive)	-0.616 (inactive)	0.388	-0.125	1.62 (inactive)	0.162	1.42	0.0393 (inactive)	0.145 (inactive)	0.42 (inactive)
CC#CCO[Si](C#CCCCCCC)(C(C)C)C(C)C	0.296	-9.54 (active)	0.486 (inactive)	-0.487 (inactive)	0.501 (inactive)	0.0606 (inactive)	-0.0081 (inactive)	0.448 (inactive)	0.166	-0.22	-0.0884 (inactive)	0.938	-1.23	-2 (inactive)	-0.156 (inactive)	0.0743 (inactive)
COc1ccc(CCNC(=O)[C@@]2(C)c3ccccc3C(=O)N(Cc3cc(C(F)(F)F)cc(C(F)(F)F)c3)[C@H]2c2ccc(CO)cc2)cc1	0.0945	0.256 (inactive)	0.084 (inactive)	-0.533 (inactive)	0.773 (inactive)	-0.147 (inactive)	0.482 (inactive)	0.282 (inactive)	0.639	0.0512	0.517 (inactive)	0.702	-1.88	-2.88 (inactive)	-0.0741 (inactive)	0.364 (inactive)
CC(=O)NCCCC[C@@H]1NC(=O)[C@@H]2C[C@H](C(=O)NCCCCCC[N+](C)(C)C)[C@H](c3ccc(O)cc3)N2C1=O	-0.793	0.857 (inactive)	-0.471 (inactive)	-1.24 (inactive)	-0.807 (inactive)	0.0885 (inactive)	-0.241 (inactive)	-0.229 (inactive)	-0.854	0.123	0.0817 (inactive)	0.846	1.12	-2.45 (inactive)	0.956 (inactive)	0.817 (inactive)
NC(=O)[C@@]1(CCS(=O)(=O)c2ccccc2)COC(c2ccc(OCCCO)cc2)=N1	-0.285	0.511 (inactive)	-1.34 (inactive)	-0.809 (inactive)	-0.304 (inactive)	0.0637 (inactive)	-0.223 (inactive)	0.491 (inactive)	-0.318	0.291	-0.377 (inactive)	-0.395	0.605	-4.75 (inactive)	-0.511 (inactive)	-1.12 (inactive)
COCCOC(=O)N1C(=O)[C@@]2(c3ccccc31)[C@H](C(N)=O)[C@H]1C(=O)O[C@H](c3ccccc3)[C@H](c3ccccc3)N1[C@@H]2c1ccc(OCCO)cc1	1.35	1.75 (inactive)	0.671 (inactive)	-0.525 (inactive)	-0.108 (inactive)	1.96 (inactive)	0.755 (inactive)	0.094 (inactive)	0.7	0.109	0.675 (inactive)	0.638	0.0624	-4.49 (inactive)	0.114 (inactive)	-0.0135 (inactive)
COCCOC(=O)N1C(=O)[C@@]2(c3ccccc31)[C@H](C(=O)N1CCCCCCC1)[C@H]1C(=O)O[C@H](c3ccccc3)[C@H](c3ccccc3)N1[C@@H]2c1ccc(O)cc1	0.226	-0.975 (inactive)	-1.51 (inactive)	-0.862 (inactive)	1.32 (inactive)	-0.145 (inactive)	-0.0831 (inactive)	-0.303 (inactive)	-1.03	0.782	3.54 (inactive)	0.83	-0.621	2.5 (inactive)	-0.391 (inactive)	-0.586 (inactive)
CC(C)C[C@@H]1NC(=O)[C@@H]2C[C@H](C(=O)NCCCC[N+](C)(C)C)[C@H](c3ccc(O)cc3)N2C1=O	-0.965	0.166 (inactive)	-0.524 (inactive)	-31.3 (active)	0.876 (inactive)	0.0138 (inactive)	0.382 (inactive)	0.581 (inactive)	-0.866	-0.128	1.03 (inactive)	0.858	-0.174	-1.73 (inactive)	0.757 (inactive)	0.0766 (inactive)
COc1ccc(NC(=O)O[C@H]2[C@H](OC(=O)Nc3ccc4c(c3)OCO4)[C@H](OC(=O)Nc3ccc4c(c3)OCO4)[C@@H](OC)O[C@@H]2CO)cc1	-0.637	1.41 (inactive)	-0.366 (inactive)	0.229 (inactive)	0.826 (inactive)	1.88 (inactive)	0.677 (inactive)	0.18 (inactive)	-0.686	0.52	1.04 (inactive)	0.866	-2.24	-4.94 (inactive)	-0.246 (inactive)	0.267 (inactive)
CCCCC(=C=CC[C@@H](O)c1cccc(OCCO)c1)CCO	0.695	-1.26 (inactive)	-0.0452 (inactive)	-0.376 (inactive)	0.424 (inactive)	0.549 (inactive)	1.14 (inactive)	0.839 (inactive)	1.37	-0.0853	-0.0509 (inactive)	0.106	-0.0161	-2.25 (inactive)	-0.875 (inactive)	-0.341 (inactive)
C=CC[C@@]1(C(=O)N(C)C)N=C(c2ccc(OCCCO)cc2)O[C@@H]1c1ccccc1	0.879	-2.54 (inactive)	-0.235 (inactive)	0.13 (inactive)	0.95 (inactive)	-0.422 (inactive)	-0.936 (inactive)	-0.649 (inactive)	0.267	-0.33	0.98 (inactive)	0.425	-0.76	-6.79 (inactive)	0.343 (inactive)	0.0811 (inactive)
C=CCC(OC(C)=O)[C@@H]1[C@@H](N(Cc2ccc(-c3ccccc3)cc2)C(=O)c2ccc(C)cc2)c2cc(OCCCO)ccc2N1C(=O)c1ccc2ccccc2c1 (stereo partly drawn)	-0.643	-0.766 (inactive)	1.12 (inactive)	-1.55 (inactive)	-0.0877 (inactive)	-1.99 (inactive)	0.406 (inactive)	0.67 (inactive)	1.36	-0.0357	-0.654 (inactive)	-0.354	-1.26	-0.819 (inactive)	-0.363 (inactive)	-0.221 (inactive)
COCCOC(=O)N1C(=O)[C@@]2(c3cc(C#CC4=CCCCC4)ccc31)[C@H](C(=O)N1CCc3cc(OC)c(OC)cc3C1)[C@H]1C(=O)O[C@H](c3ccccc3)[C@H](c3ccccc3)N1[C@@H]2c1ccc(O)cc1	-0.03	0.935 (inactive)	-0.0713 (inactive)	0.0434 (inactive)	0.802 (inactive)	2.23 (inactive)	-0.724 (inactive)	-0.169 (inactive)	0.485	0.072	1.49 (inactive)	0.795	-1.8	0.129 (inactive)	-0.0825 (inactive)	0.246 (inactive)
COc1ccc([Si](C)(C)[C@H]2[C@H](CCO)O[C@@]3(C(=O)N(Cc4ccc(N5CCOC5=O)cc4)c4ccccc43)[C@@H]2C)cc1	-0.667	2.47 (inactive)	-2.66 (inactive)	1.02 (inactive)	2.02 (inactive)	5.44 (inactive)	1.32 (inactive)	0.714 (inactive)	-2.06	-0.0206	0.782 (inactive)	0.666	-2.76	-2.76 (inactive)	-0.73 (inactive)	-0.713 (inactive)
NC(=O)NCC#Cc1ccc2c(c1)[C@]1(C(=O)N2)[C@H](C(=O)Nc2nc3ccccc3s2)[C@H]2C(=O)O[C@H](c3ccccc3)[C@H](c3ccccc3)N2[C@@H]1c1ccc(OCCO)cc1	1.1	1.12 (inactive)	0.365 (inactive)	-0.396 (inactive)	3.99 (inactive)	1.27 (inactive)	0.426 (inactive)	-0.221 (inactive)	-0.271	0.013	-0.165 (inactive)	-0.913	-0.245	0.217 (inactive)	0.287 (inactive)	0.68 (inactive)
